SARS PLpro yeast – qHTS of Yeast-based Assay for SARS-CoV PLP; S. cerevisiae expressing SARS-CoV PLpro, growth rescue; Potency, µM (series often up to 32.9 µM), inactives show at the top dose activity, positive = growth rescue, actives largely listed as activators; hit rate 0.19% among 330,000; calls by dose curve; further: potency means the concentration at half of the fitted maximal effect; 0% is about no effect; nearly all actives have a fitted effect of over 55% in size
MARV entry inh – qHTS for inhibitors of binding or entry into cells for Marburg Virus | Potency, µM (titrated, usually from 37.8 µM), for inactives: at the highest dose activity change, negative = inhibition, most hits filed as inhibitors | Marburg virus pseudotyped entry inhibition, cell reporter | hit rate 1.8% among 300,000; calls by dose curve; tested in HEK293 cells; further: potency means the concentration at half of the fitted maximal effect; on the % scale 0 is the no-effect control and ±100 the full control effect
FMDV antiviral – High Throughput Screening for Foot and Mouth Disease Virus Antivirals | FMDV antiviral cell-based qHTS | Potency, µM (highest dose often 57.9 µM), for the others: top-dose activity change, negative = inhibition, usual class: inhibitors | hit rate 1.2% among 410,000; calls by dose curve; tested in HEK293T cells; further: read-out not given here; potency means the concentration at half of the fitted maximal effect; on the % scale 0 is the no-effect control and ±100 the full control effect; nearly all actives have a fitted effect of over 45% in size
HCMV inh – qHTS Assay for inhibitors of the human cytomegalovirus (HCMV) | HFF cells, HCMV-luciferase reporter, 72 h; active compounds read low | hit rate 4.5% among 410,000 | activity change, negative = inhibition, % at 57.5 µM; in the data active means activity change below about -60%; inconclusive means no clear call, values can overlap the other calls; inactive means above about -39%; further: on the % scale 0 is the no-effect control and ±100 the full control effect
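Luciferase read-out from HCMV-luciferase-infected HFFs (MOI 1 PFU/cell) 72 h post infection at 37C; compounds added after 16 h cell attachment; activity normalized between buffer-only basal and Salinomycin (10uM) inhibitor controls.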
HCV inhibitor – qHTS Assay for Inhibitors of Hepatitis C Virus (HCV). Huh7.5.1 HCVcc-Cre infection, luciferase reporter, 44 h. Potency, µM (titrated, usually from 41.8 µM), inactives show at the highest dose activity change, negative = inhibition, most hits filed as inhibitors. hit rate 3.4% among 340,000. AID 651820, 2012; active means well fitted inhibition curve with a large enough effect; inconclusive means small, poorly fitted or top-dose-only effect, or another doubt; inactive means no such curve, though single readings can be large or run the other way; further: potency means the concentration at half of the fitted maximal effect; on the % scale 0 is the no-effect control and ±100 the full control effect
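Whole-lifecycle infectious HCVcc-Cre system; cells 1,000/well, compound then virus (~0.5 moi) added 4 h after plating, 44 h culture. Luciferase read 15 sec following 15 min substrate incubation, room temp.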
Lassa entry inh – qHTS for Inhibitors of binding or entry into cells for Lassa Virus; hit rate 1.2% among 300,000; Potency, µM (top dose mostly 37.9 µM), for the others: top-dose activity change, negative = inhibition, usual class: inhibitors; AID 540256, 2011; Lassa virus pseudotype entry inhibition, cell reporter; calls by dose curve; tested in HEK293 cells; further: potency means the concentration at half of the fitted maximal effect; on the % scale 0 is the no-effect control and ±100 the full control effect; nearly all actives have a fitted effect of over 50% in size
Numbers without * were called inactive; ? = inconclusive; / = no result shown; + = active, no number; [ ] = another dose, or the depositor's remark. Only some compounds are listed: those with a hit (about 8% of all), similar ones and a draw of the others.

SMILES | SARS PLpro yeast | MARV entry inh | FMDV antiviral | HCMV inh | HCV inhibitor | Lassa entry inh
Cc1nc2sccn2c1CN1Cc2ccccc2OC(c2ccccc2F)C1 (stereo not given) | / | / | -20% | / | / | /
C/C(CCN1CCc2nc(-c3ccccc3)c(-c3ccccc3)cc2C1)=N\O[C@H](C)CN1CCCCc2nc(C)c(C)cc21 | / | 25%[14.2 µM] | / | / | / | /
COc1ccc(S(=O)(=O)n2ccc(-c3ccc4c(c3)CCC(C)(C)O4)n2)cc1 | 1% | ? | -20% | -85* | -74% | ?
COc1ccc(Nc2cc3c(cn2)cc(-c2cccc(C(F)(F)F)c2)n3C)c(OC)c1 | / | / | / | -1 | / | /
COC(=O)[C@@H]1[C@@H](CO)[C@@H]2Cn3c(ccc(Br)c3=O)[C@H]1N2C(=O)c1ccncc1 | / | / | / | -3 | / | /
COc1ccc(-n2ncc(C(=O)Nc3ccc4c(c3)OCO4)c2C2CCN(C(=O)OC(C)(C)C)CC2)cc1 | / | / | 18% | 0 | / | -24%[46.1 µM]
Cc1ccc(Sc2cc(C(=O)NCCCN(C)C)c3ccccc3n2)cc1 | 0% | ? | -2% | -39 | ? | ?
Cc1cccc(NC(=O)C2CCN(S(=O)(=O)c3ccc4c(c3)OCCCO4)CC2)n1 | 1% | ? | ? | -79* | ? | -9%
CSc1ccc(CN(C)Cc2cc(=O)oc3c(C)c(C)ccc23)cc1 | -2% | / | ? | -31 | ? | /
CCN(CC)C(=O)c1ncn2c1C(=O)N[C@@H](C)C2 | / | / | / | -11 | / | /
CC(C)n1c(O)c(C2c3cc(Cl)ccc3Oc3[nH]c(=O)n(C(C)C)c(=O)c32)c(=O)[nH]c1=O (stereo not given) | -7% | ? | 3.5µM* | / | 5µM* | ?
Cc1ccc(NCC(=O)N/N=C/c2ccc(C(=O)O)cc2)cc1 | -3% | / | 4% | 25 | 3% | /
COc1ccc(OCC(=O)Nc2ccc(C(=O)OCc3cc(=O)n4nc(C)sc4n3)cc2)cc1 | / | / | 10µM* | -28 | / | 2%[46.1 µM]
CN(C)c1ccc(/C=N/NC(=O)c2ccccc2)cc1 | -2% | -14%[46.1 µM] | -12% | 25 | -15% | 10µM*
N=c1c2c(-c3ccccc3)c(-c3ccccc3)oc2ncn1CCCN1CCOCC1 | 0% | 8.2µM* | ? | 12 | ? | ?
COc1ccc(C)cc1NC(=O)N1CCN(c2cc(-c3noc(C)n3)ccc2C)CC1 | / | / | -26% | -19 | / | 17%[46.1 µM]
Cn1c(=O)n(C)c2cc(S(=O)(=O)N3CCN(c4ccccc4)CC3)ccc21 | 0% | / | 11% | -6 | 14% | /
O=C(Nc1ccccc1N1CCOCC1)c1cccc(Oc2ccccc2)c1 | 0% | -14%[46.1 µM] | -3% | -34 | ? | ?
O=C1NCCN1c1ccccc1 | / | 18% | -4% | -79* | 10% | ?
COC(=O)c1scc(-c2ccc(C)cc2)c1S(=O)(=O)Nc1cccc(C(F)(F)F)c1 | / | / | -6% | 0 | / | -12%[46.1 µM]
C=CCOc1cccc(CNc2ccc3[nH]c(=O)[nH]c3c2)c1 | -1% | ? | ? | -22 | 11µM* | ?
CC1CCCCN1S(=O)(=O)c1cccc2cccnc12 (stereo not given) | -3% | / | 1% | -22 | 3% | /
Cc1ccc(-c2noc(CCC(=O)NCC3CCN(Cc4cccc(C)c4)CC3)n2)cc1 | -1% | ? | ? | ? | 1.1µM* | -13%
NS(=O)(=O)c1ccc(N=Nc2c(O)[nH]c3ccc(-c4cnco4)cc23)cc1 | / | / | / | / | / | 13µM*
NS(=O)(=O)c1cccc(NC(=O)c2ccc(NS(=O)(=O)c3cccc([N+](=O)[O-])c3)cc2)c1 | 3% | 20% | 10% | -75* | 1% | 9%
SMILES | SARS PLpro yeast | MARV entry inh | FMDV antiviral | HCMV inh | HCV inhibitor | Lassa entry inh
O=C(NCc1nnc2n1CCN(Cc1cc3c(cc1Cl)OCO3)CC2)c1cccc(F)c1 | / | / | -10% | / | / | /
Cc1ccc(S(=O)(=O)N(C)C)cc1NC(=O)CSc1nc2ncc(Cl)cc2[nH]1 | -7% | -3% | ? | 5 | 2.5µM* | -2%
Cc1cccc(-n2c(/C=C\c3cccc(Br)c3)nc3ccccc3c2=O)c1 | / | / | ? | -32 | / | 12%[46.1 µM]
CCOc1ccccc1N=Nc1c(C)[nH]n(C(N)=S)c1=O | 1% | 14%[46.1 µM] | -22% | -85* | 10µM* | 12%[46.1 µM]
Cc1oc(-c2ccc(Cl)cc2)nc1CS(=O)CC(=O)NCc1ccc(Cl)cc1 (stereo not given) | / | ? | -23% | -13 | / | -5%[46.1 µM]
CC(Sc1nccn1C)C(=O)Nc1ccccc1C#N (stereo not given) | / | 0%[46.1 µM] | -7% | 1 | / | 9%[46.1 µM]
COc1ccc(CNC(=O)c2cc3c(C)nc4ccccc4c3o2)c(OC)c1 | 8% | / | ? | / | 3.2µM* | /
COc1ncc(-c2c(-c3ccccc3OC)sc3ccccc23)cn1 | / | / | -10% | -5 | / | /
Cn1c(/C=C/c2cccc([N+](=O)[O-])c2)nc2ccccc2c1=O | -1% | / | -29% | -61* | -15% | /
COC(=O)C1(C(=O)OC)CC(CO)C(=O)[C@@H]1c1ccccc1 (stereo not given in full) | / | -8%[14.2 µM] | / | / | / | /
C[N+](C)(C)CC1CCCc2ccccc2C1=O (stereo not given) | / | ? | ? | ? | 11µM* | ?
Cc1ccccc1-n1nc(CO)c(C(=O)NCC(c2ccccc2)c2ccccc2)n1 | / | -28%[46.1 µM] | 13µM* | -86* | / | ?
CCOc1ccccc1C1c2[nH]c3ccccc3c2C[C@H]2C(=O)N(C3CCN(Cc4ccccc4)CC3)CC(=O)N12 (stereo not given in full) | -2% | 20µM* | -3% | ? | ? | ?
Nc1ccc2cc(Br)ccc2c1 | -8% | 20%[46.1 µM] | ? | -8 | -9% | -6%
Cn1c(=O)[nH]c(=O)c2c1nc(Br)n2CCOc1ccccc1 | 1% | 8% | 18µM* | 34 | -21% | 8%
S=C(NCc1cccs1)Nc1cccc(Cl)c1 | -17% | 1% | 33% | -69* | -16% | -12%
COc1ccccc1NS(=O)(=O)c1ccc(C(=O)NCc2ccncc2)cc1 | 1% | / | -1% | + | -7% | /
COC1=C(C2C(OC)CCC3CCCCC32)C2=C(CCCC2)CC1 (stereo not given) | / | 6%[14.2 µM] | / | / | / | /
Cc1cc(C)c2ccc(N)nc2c1O | -5% | ? | -14% | -105* | 11µM* | ?
CCn1c(CN2c3ccccc3Sc3ccccc32)n[nH]c1=S | 2% | ? | -21% | -62* | 4% | -8%[46.1 µM]
Cc1ccc2sc(N(CCCN(C)C)C(=O)c3ccc(S(=O)(=O)N(C)C)cc3)nc2c1C | -1% | / | -20% | -27 | ? | /

Source: PubChem BioAssay
